# Test results from PubChem BioAssay (NCATS).
# Inconclusive results are not listed. Where a call stands in place of a potency, no number is given. Activity calls are given as the source filed them. Calls follow the shape of the dose curve; as a rule, active = well fitted curve in the direction sought with a large enough effect; inconclusive = small, poorly fitted or top-dose-only effect, or another doubt; inactive = no such curve, though single readings can be large; an effect the other way counts as inactive or inconclusive.
# Assays:
# [1] = qHTS of pediatric cancer cell lines to identify multiple opportunities for drug repurposing: Primary screen for Rh30 cells (AID 1347107); also: series mostly up to about 46 µM; nearly all actives have a fitted effect of over 75% in size
# Outline: (§1)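 Cells (500-1,000/well) in growth media were settled 5 h at 37 degrees C, then given compounds for 48 h. Viability was read as CellTiter-Glo luminescence. Primary runs used MIPE at 11 points (0.78 nM-46 µM) and NPC at 8 points (0.59 nM-46 µM); follow-ups used 11 points.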
# [2] = qHTS of pediatric cancer cell lines to identify multiple opportunities for drug repurposing: Primary screen for control Hh wild type fibroblast cells (AID 1347106);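 also: series mostly up to about 46 µM; a drop in luminescence marks cytotoxicity and a rise apparent proliferation; nearly all actives have a fitted effect of over 55% in size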
# Outline: as §1
# [3] = qHTS of pediatric cancer cell lines to identify multiple opportunities for drug repurposing: Primary screen for Rh41 cells (AID 1347108);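 also: series mostly up to about 46 µM; luminescence drop marks cytotoxic hits; nearly all actives have a fitted effect of over 70% in size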
# Outline: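 CRCs from 8- or 11-point titrations (lowest final 0.59 nM NPC, 0.78 nM MIPE). Cell viability: CellTiter-Glo after 48 h incubation, 15 min room-temperature development, luminescence imaging.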
# [4] = qHTS of pediatric cancer cell lines to identify multiple opportunities for drug repurposing: Confirmatory screen for NB1643 cells (AID 1347109); also: potency is read from the fitted curve at half-maximal effect; nearly all actives have a fitted effect of over 45% in size
# Outline: as §1
# [5] = qHTS of pediatric cancer cell lines to identify multiple opportunities for drug repurposing: Confirmatory screen for A673 cells (AID 1347110);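 also: potency is read from the fitted curve at half-maximal effect; cells exposed to compound for 48 h before the viability read; nearly all actives have a fitted effect of over 65% in size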
# Outline: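 Forty-eight-hour viability assay. Follow-up compounds ran at 11-point dilutions; positive control bortezomib at 2.3 uM final, neutral control DMSO.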
# [6] = qHTS of pediatric cancer cell lines to identify multiple opportunities for drug repurposing: Confirmatory screen for SK-N-MC cells (AID 1347111);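 also: potency is read from the fitted curve at half-maximal effect; cells exposed to compound for 48 h before the readout; nearly all actives have a fitted effect of over 70% in size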
# Outline: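 Metabolically active cells were quantified by ATP-dependent luminescence (CellTiter-Glo, 15 min at room temperature) following 48 h treatment. Cells had been plated at 500-1,000 per well and settled for 5 h beforehand.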
# [7] = qHTS of pediatric cancer cell lines to identify multiple opportunities for drug repurposing: Confirmatory screen for BT-12 cells (AID 1347112); also: nearly all actives have a fitted effect of over 55% in size
# Outline: as §1
# [8] = qHTS of pediatric cancer cell lines to identify multiple opportunities for drug repurposing: Confirmatory screen for DAOY cells (AID 1347114); also: nearly all actives have a fitted effect of over 65% in size
# Outline: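 Viability measured as metabolically active cells via CellTiter-Glo luminescence following 48 hours of compound exposure, 11-point dilutions in confirmatory testing. 500-1,000 cells/well plated 5 hours before dosing; controls were DMSO and 2.3 µM bortezomib.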
smiles,measurement,setting,value
CC(C)(C)NC(=O)[C@H]1CC[C@H]2[C@@H]3CC[C@H]4NC(=O)C=C[C@]4(C)[C@H]3CC[C@]12C,Potency,[1],inactive
CC(C)C1CCC(C(=O)N[C@H](Cc2ccccc2)C(=O)O)CC1 (stereo not given in full),Potency,[2],inactive
same,Potency,[3],inactive
COc1ccc(-c2ccc3cc(C(=O)O)ccc3c2)cc1C12CC3CC(CC(C3)C1)C2,Potency,[2],inactive
same,Potency,[1],inactive
same,Potency,[4],9.27 µM (active)
same,Potency,[5],5.85 µM (active)
same,Potency,[6],2.61 µM (active)
same,Potency,[7],inactive
same,Potency,[8],inactive
